Screening results (PubChem)
A selection: hits, their analogues and other compounds. The true share with any hit is near 2.5%.
GRK2 aptamer HTS: compounds blocking aptamer binding on GRK2 – biochemical, human GRK2, bead flow cytometry, HTS, primary screen; FAM-aptamer displacement from GRK2; inhibition of aptamer binding, % at 10 µM; 330,000 tested, 0.59% active;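 active = inhibition of aptamer binding above 40%, roughly 3 SD of noise, on plates passing a quality check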;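 also: median bead fluorescence of bound FAM aptamer so fluorescent compounds give negative values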
Target sequence (P25098 whole entry, looked up): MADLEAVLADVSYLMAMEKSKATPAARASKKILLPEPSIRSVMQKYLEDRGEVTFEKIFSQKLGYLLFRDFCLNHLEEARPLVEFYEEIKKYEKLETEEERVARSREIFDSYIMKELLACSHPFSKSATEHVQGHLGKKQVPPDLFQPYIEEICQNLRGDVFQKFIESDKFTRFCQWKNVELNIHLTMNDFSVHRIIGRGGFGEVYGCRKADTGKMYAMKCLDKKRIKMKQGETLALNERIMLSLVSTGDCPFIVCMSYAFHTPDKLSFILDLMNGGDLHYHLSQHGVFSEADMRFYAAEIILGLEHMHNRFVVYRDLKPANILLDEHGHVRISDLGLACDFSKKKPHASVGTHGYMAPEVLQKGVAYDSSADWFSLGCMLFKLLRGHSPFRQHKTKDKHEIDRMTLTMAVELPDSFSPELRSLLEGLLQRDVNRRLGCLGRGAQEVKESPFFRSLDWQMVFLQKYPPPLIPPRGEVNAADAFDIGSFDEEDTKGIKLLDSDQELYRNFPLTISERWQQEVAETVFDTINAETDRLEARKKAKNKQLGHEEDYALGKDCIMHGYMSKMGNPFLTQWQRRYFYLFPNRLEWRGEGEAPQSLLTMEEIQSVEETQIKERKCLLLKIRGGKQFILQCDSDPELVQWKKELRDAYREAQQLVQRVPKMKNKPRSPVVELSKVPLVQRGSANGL
MEKK2 mut-MEK5: MEK5 binding signal on mutant MEKK2 PB1, primary screen, biochemical, multiplex bead flow cytometry, Alexa488-MEK5 | Alexa488-MEK5 binding to MEKK2 mutant | percent response, % at 10 µM | 290,000 tested, 0.35% active | AID 1530, 2009; in the data active = percent response above about 24%, passing the limit was not always enough
MEKK2wt PB1 HTS: modulators of MEK5 binding to wildtype MEKK2, primary screen, biochemical, multiplex bead flow cytometry, Alexa488-MEK5; Mitogen-activated protein kinase kinase kinase 2 (Homo sapiens), Q9Y2U5; Alexa488-MEK5 binding to MEKK2 WT; actives lie on both sides; binding response (% of control), % at 10 µM; 290,000 tested, 1.1% active; AID 1531, 2009; in the data active = binding response below about 67% or above about 130%
MEKK3 PB1 HTS: modulators of MEKK3-MEK5 PB1 binding, primary screen, biochemical, wildtype MEKK3, multiplex bead flow cytometry, Alexa488-MEK5. AID 1529, 2009. Mitogen-activated protein kinase kinase kinase 3 (Homo sapiens), Q99759. bead-based flow cytometry, Alexa488-MEK5 binding to MEKK3; actives lie on both sides; 0 = blocked by unlabeled MEK5, 100 = vehicle. 290,000 tested, 1.4% active. binding response (% of control), % at 10 µM;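 active = binding response more than 3 SD above or below the average of its plate-row segment, actives on both sides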;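 also: Alexa488 bead fluorescence after subtracting the streptavidin-only scavenger bead signal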
GRK2 CP1: GRK2 aptamer-displacing inhibitors, retest, confirmation, biochemical, cherry pick 1, bead flow cytometry; shares compounds with GRK2 aptamer HTS; bead-bound GRK2, FAM-aptamer displacement; aptamer displacement, % at 10 µM; 2,000 tested, 4% active; AID 504451, 2011;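 active = aptamer displacement above 40%, near three times the noise of non-fluorescent compounds, on plates passing quality checks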;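 also: negative values mostly reflect intrinsic compound fluorescence rather than true enhancement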
FAM quench CP1: quenches fluorescent RNA aptamer, GRK2 hit artifact. shares compounds with GRK2 aptamer HTS. Carboxyfluorescein RNA aptamer on beads, flow cytometry quenching; active compounds read low. fluorescence response (% of DMSO), % at 10 µM. 2,000 tested, under 10 active. AID 504580;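 active = compounds that quench the bead-bound fluorescent RNA probe, cutting fluorescence to under half of the solvent control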;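 also: counterscreen run without GRK2 so only probe quenching by compound is measured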
GRK2 CP2: GRK2 aptamer-displacing inhibitors, hit retest, confirmation, biochemical, cherry pick 2, bead flow cytometry | shares compounds with GRK2 aptamer HTS | bead-bound GRK2, FAM-aptamer displacement | inhibition of aptamer binding, % at 10 µM | 360 tested, under 10 active | AID 504782, 2011;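 active = inhibition of aptamer binding above 40%, about triple the noise seen with nonglowing compounds, on plates passing quality control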;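 also: negative values mostly come from compounds that fluoresce themselves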
FAM quench CP2: counter-screen for GRK2 binding hits: quenchers of fluorescent RNA aptamer. fluorescence response vs DMSO, % at 10 µM. shares compounds with GRK2 aptamer HTS. 360 tested, under 10 active. carboxyfluorescein RNA aptamer beads, flow cytometry quenching; active compounds read low;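 active = response vs DMSO under 50%, meaning signal dropped by over half, treated as fluorescence quencher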;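 also: labelled aptamer on streptavidin beads without GRK2 as a quench counter-screen; 100% = bead fluorescence of DMSO wells and lower means quenching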
An asterisk follows results filed as active; i = inactive; / = no result given.

SMILES	GRK2 aptamer HTS	MEKK2 mut-MEK5	MEKK2wt PB1 HTS	MEKK3 PB1 HTS	GRK2 CP1	FAM quench CP1	others
CN1CCN(C(=O)c2ccccc2NC(=O)CCN2C(=O)c3ccccc3C2=O)CC1	0	1	104	100	/	/
CC(C)(C)OC(=O)N1CCC(c2c(C(=O)O)cnn2-c2ccc(Cl)cc2)CC1	1	1	99	100	/	/
COCCN1CCCC(CNCc2cn(C)nc2-c2ccc(Oc3ccccc3)cc2)C1 (stereo not drawn)	0	1	124	101	/	/
OCC1(CCCc2ccccc2)CCN(Cc2cnc(N3CCOCC3)s2)CC1	0	-2	104	98	-2	94
O=C(COc1ccc(Cl)cc1)Nc1cccc(-c2ccc(N3CCOCC3)nn2)c1	0	/	/	/	4	100
O=C(Nc1ccc(-c2nc3cccnc3s2)cc1)c1ccc(Br)o1	/	5	110	109	/	/
Cc1ccc(S(=O)(=O)NCCOC(=O)Nc2sc(=S)n(C)c2C)cc1	96*	2	101	102	-5	102
CCc1cc2c3c(c(=O)oc2cc1OC)CCCC3	0	5	98	99	/	/
CC(C)n1nc(C(=O)N2CCN(S(=O)(=O)c3cccs3)CC2)c2ccccc2c1=O	1	12	115	116	/	/
Cc1ccc(-c2csc(N(CCCN3CCOCC3)C(=O)c3ccco3)n2)cc1	1	6	102	105	-3	102
CCOC(=O)c1c(NC(=O)CSc2ncccn2)sc2c1CCN(Cc1ccccc1)C2	/	-2	97	97	/	/
CCC1Sc2ccc(S(=O)(=O)CCC(=O)N3CCc4ccccc43)cc2NC1=O (stereo not drawn)	57*	-2	101	99	3	97	GRK2 CP2=1;FAM quench CP2=104
COc1ccc(CC(=O)NNc2ncnc3c2cnn3-c2ccc(C)cc2)cc1	1	0	95	96	/	/
Cc1ccc(S(=O)(=O)CCC(=O)NC2CCCC2)cc1	0	-2	96	95	/	/	GRK2 CP2=0;FAM quench CP2=100
Cc1c(C(=O)Nc2ccc(F)cc2)oc2ccc(S(=O)(=O)N3CC(C)CC(C)C3)cc12 (stereo not drawn)	12	0	106	102	-3	100
Cn1cccc1/C=N/NC(=O)Cc1cccc2ccccc12	0	3	105	105	/	/
Cc1ccc(-c2ccccc2)n1-c1ccc(C(=O)O)cc1	51*	1	103	88	-3	96	GRK2 CP2=-7;FAM quench CP2=103
Cc1noc(/C=C/N(C)C)c1S(=O)(=O)N1CCCC(C(=O)NCc2ccc(F)cc2)C1 (stereo not drawn)	0	/	/	/	/	/
Cc1c(/C=C2\SC(=Nc3cccc(C(=O)O)c3)NC2=O)c2ccccc2n1C	64*	-15	88	86	3	105
CN(CC(=O)NCCc1ccc(S(N)(=O)=O)cc1)CC(=O)Nc1ccccc1C(F)(F)F	0	/	/	/	/	/
Cc1onc(-c2ccccc2)c1-c1ccnn1C(=O)NC(C)C	1	2	101	106	/	/
CCN(CC)CCNC(=O)Cn1nc(Cc2ccncc2)c2ccccc2c1=O	0	1	106	100	/	/
Cc1cc(C)n2nc(SCC(=O)c3c(N)n(CC(C)C)c(=O)n(C)c3=O)nc2n1	72*	-9	90	97	-3	101
CC(Sc1nnc(COc2ccc3ccccc3c2)n1C)C(=O)O (stereo not drawn)	0	1	97	102	/	/
Cn1c(=O)c2c(nc(NCCNC(=O)c3ccco3)n2Cc2ccc(Cl)cc2Cl)n(C)c1=O	0	3	106	99	/	/
SMILES	GRK2 aptamer HTS	MEKK2 mut-MEK5	MEKK2wt PB1 HTS	MEKK3 PB1 HTS	GRK2 CP1	FAM quench CP1	others
Cc1nc(SCC(=O)NCc2ccco2)[nH]c(=O)c1C	8	0	103	102	/	/	GRK2 CP2=-26;FAM quench CP2=103
COCCCN1C(=O)c2ccc(C(=O)OCC(=O)NCc3cccc(OC)c3)cc2C1=O	1	/	/	/	/	/
COc1ccccc1N1CCN(C(=O)C(C)CS(=O)(=O)c2ccc3c(c2)NC(=O)CS3)CC1 (stereo not drawn)	54*	-6	98	95	/	/	GRK2 CP2=i;FAM quench CP2=104
COc1ccc2c(c1)C(=O)C(=O)N2	4	2	99	109	/	/
COc1ccc(C2c3ccc(O)cc3Oc3ncn4nc(-c5ccco5)nc4c32)cc1OC (stereo not drawn)	57*	0	98	100	3	99
Clc1ccc(CN2CCCCCC2)cc1	0	4	109	103	/	/
O=C(Nc1cccc(-c2ccc(N3CCOCC3)nn2)c1)c1ccc(Cl)cc1	2	/	/	/	1	96
COC(=O)Cn1c(=NC(=O)c2ccc(OC)cc2)sc2cc(OC)ccc21	0	4	102	98	/	/
O=C(CSc1nc(=O)n(CCCN2CCOCC2)c2c1CCCC2)Nc1ccc(F)cc1F	3	/	/	/	/	/
CCOC(=O)C1CCN(C(=O)C(=O)c2cn(CC(=O)N3CCCCCC3)c3ccccc23)CC1	42*	-10	74	93	/	/	GRK2 CP2=-16;FAM quench CP2=103
Cc1c(C(=O)O)cccc1-n1c(C)cc(/C=N/NC(=O)c2cc3ccccc3o2)c1C	50*	-1	96	99	3	136
CC(=O)N1CCOc2ccc(S(=O)(=O)N3CCC(C(=O)Nc4ccc(C)c(C)c4)CC3)cc21	4	1	95	96	/	/
CCOc1ccccc1CN1CCN(Cc2[nH]c3ccccc3c2C)CC1CCO (stereo not drawn)	0	0	104	101	/	/
O=C(O)COc1ccccc1/C=N/NC(=O)CSc1nnc(SCc2cccc3ccccc23)s1	2	-4	97	93	/	/
O=C(Nc1cccc([N+](=O)[O-])c1)c1cccc(C(=O)Nc2cccc([N+](=O)[O-])c2)c1	67*	2	97	93	27	101
COc1ccc(OCC(=O)N/N=C(\C)CC(=O)Nc2ccc(OC)cc2[N+](=O)[O-])cc1	0	-2	99	94	/	/
CCCC(=O)Nc1c(-c2ccc(C)cc2)c(=O)c2ccccc2n1C	1	18	109	109	/	/
Cn1cccc1CC(=O)NNC(=S)Nc1ccc(F)cc1	0	-1	105	104	/	/
COC(=O)C1C(=O)OC(C)(C)C1C(C)C(=O)c1ccc(C)cc1C (stereo not drawn)	5	0	104	100	/	/
O=C1C2CC=CCC2C(=O)N1Cc1ccccc1Cl (stereo not drawn)	42*	-3	99	99	/	/	GRK2 CP2=19;FAM quench CP2=112
O=C(CC1SC(N2CCCCC2)=NC1=O)Nc1cccc(C(=O)NCc2ccccc2)c1 (stereo not drawn)	3	/	/	/	-1	99
